Test results: PubChem BioAssay (NCATS)
Where “and” joins values, the source holds several entries; their conditions need not be identical. Equal entries are not always repeated. Inconclusive results are not listed. Calls of active or inactive are those of the source. Unless noted, calls follow the shape of the dose curve; as a rule, active = well fitted curve in the direction sought with a large enough effect; inconclusive = small, poorly fitted or top-dose-only effect, or another doubt; inactive = no such curve, though single readings can be large; an effect the other way counts as inactive or inconclusive.

Experiments:
[1] = target: Cytochrome P450 3A4 (Homo sapiens) (UniProt P08684); experiment: qHTS Assay for Inhibitors and Substrates of Cytochrome P450 3A4 (AID 884); also: series mostly up to about 57 µM; % is scaled to controls: 0 for no effect and ±100 for the full control effect; nearly all actives have a fitted effect of over 50% in size
Summary of the method: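 20 nM human CYP3A4 with 25 uM Luciferin-PPXE (at KM) in 200 mM KPO4, preincubated 10 min with compound; NADPH regeneration started a 60 min RT reaction. Luciferin detected by luminescence, normalized to 57 uM ketoconazole as full inhibition.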

[2] = MultiTox-Fluor Cytotoxicity Assay - LYMP1-001 - Live Cells (AID 947);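 also: 0% = DMSO only and full inhibition = tetraoctylammonium bromide control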
[3] = Cell Viability - LYMP2-004 (AID 966);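 also: plate controls were DMSO only for no effect and tetraoctylammonium bromide control for full effect; nearly all actives have a fitted effect of over 65% in size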
Summary of the method: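 Acute toxicity is scored as a concentration-dependent drop in intracellular ATP, quantified by luciferase luminescence, in human lymphoblastoid cells exposed to compound for 24 hr. AC50 derives from Hill-equation modelling.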

[4] = Cell Viability - LYMP2-009 (AID 968);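 also: series mostly up to about 92 µM; cells exposed to compound for 24 h at 37 °C; 0% = DMSO alone and the full-kill end = tetraoctylammonium bromide at 92 µM; nearly all actives have a fitted effect of over 55% in size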
[5] = Cell Viability - LYMP2-010 (AID 981);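 also: cells exposed to compound for 24 hours at 37 °C; % is scaled to controls: 0 for no effect and ±100 for the full control effect; nearly all actives have a fitted effect of over 55% in size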
Summary of the method: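 Acute toxicity is scored as a concentration-dependent loss of cellular ATP in human lymphoblastoid cells after 24 hr compound exposure in complete medium. Tetraoctylammonium bromide is the positive control.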

[6] = Cell Viability - LYMP2-012 (AID 982);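 also: cellular ATP by luciferase luminescence where a drop means cytotoxicity; cells exposed to compound for one day before reading; 0% = DMSO only and full loss = 92 µM tetraoctylammonium bromide; nearly all actives have a fitted effect of over 55% in size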
[7] = target: Estrogen receptor (Homo sapiens) (UniProt P03372); experiment: qHTS assay for small molecule antagonists of estrogen receptor alpha signaling (AID 588513; active = well fitted curve in the direction sought with a large enough effect in the signal ratio, with a control signal flat, not every such curve was filed as active; the % refers to the signal ratio; also: % is scaled to controls: 0 for no effect and ±100 for the full control effect)
Chain of Estrogen receptor (Homo sapiens) (P03372 whole entry, looked up): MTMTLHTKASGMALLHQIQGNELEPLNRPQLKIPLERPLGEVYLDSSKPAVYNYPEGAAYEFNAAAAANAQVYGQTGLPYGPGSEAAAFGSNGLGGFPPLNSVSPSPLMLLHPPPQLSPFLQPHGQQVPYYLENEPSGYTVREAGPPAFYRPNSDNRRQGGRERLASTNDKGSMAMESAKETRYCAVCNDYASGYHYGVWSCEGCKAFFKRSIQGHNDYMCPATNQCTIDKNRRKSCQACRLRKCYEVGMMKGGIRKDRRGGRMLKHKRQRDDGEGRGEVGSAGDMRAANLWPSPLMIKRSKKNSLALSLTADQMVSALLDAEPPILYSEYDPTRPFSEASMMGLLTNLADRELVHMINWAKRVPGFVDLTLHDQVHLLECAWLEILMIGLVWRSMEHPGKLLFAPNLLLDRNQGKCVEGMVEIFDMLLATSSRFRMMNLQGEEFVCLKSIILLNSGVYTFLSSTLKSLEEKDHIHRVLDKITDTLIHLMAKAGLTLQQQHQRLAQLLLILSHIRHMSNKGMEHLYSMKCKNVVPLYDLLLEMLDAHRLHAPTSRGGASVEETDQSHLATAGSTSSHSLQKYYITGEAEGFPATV
Summary of the method: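 Fluorescence from CCF4 substrate after 2 h at room temperature gave reporter activity; cells had been exposed to compound and 0.5nM 17-beta-estradiol for 18 h at 37 C. Hill-equation fitting yielded IC50 and maximal response.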

[8] = target: Estrogen receptor (Homo sapiens) (UniProt P03372); experiment: qHTS assay for small molecule agonists of estrogen receptor alpha signaling (AID 588514; calls by dose curve;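 also: 0% = vehicle only and 100% = reference agonist; nearly all actives have a fitted effect of over 70% in size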)
Summary of the method: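 Reporter-gene assay. […] controls beta-lactamase in HEK 293 GripTite cells; after 18 hrs with compound, CCF4 substrate is added for 2 hrs and fluorescence is read.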

[9] = target: Glucocorticoid receptor (Homo sapiens) (UniProt P04150); experiment: qHTS assay for small molecule agonists of glucocorticoid receptor signaling (AID 588532; active = well fitted curve in the direction sought with a large enough effect in the signal ratio, with a control signal flat; the % refers to the signal ratio;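 also: 100% = dexamethasone at 0.1 µM and 0% = DMSO only wells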); settings: HeLa MMTV-bla, beta-lactamase ratio, agonist, 18 h; active compounds read high; percent of dexamethasone control, DMSO zero
Chain of Glucocorticoid receptor (Homo sapiens) (P04150 whole entry, looked up): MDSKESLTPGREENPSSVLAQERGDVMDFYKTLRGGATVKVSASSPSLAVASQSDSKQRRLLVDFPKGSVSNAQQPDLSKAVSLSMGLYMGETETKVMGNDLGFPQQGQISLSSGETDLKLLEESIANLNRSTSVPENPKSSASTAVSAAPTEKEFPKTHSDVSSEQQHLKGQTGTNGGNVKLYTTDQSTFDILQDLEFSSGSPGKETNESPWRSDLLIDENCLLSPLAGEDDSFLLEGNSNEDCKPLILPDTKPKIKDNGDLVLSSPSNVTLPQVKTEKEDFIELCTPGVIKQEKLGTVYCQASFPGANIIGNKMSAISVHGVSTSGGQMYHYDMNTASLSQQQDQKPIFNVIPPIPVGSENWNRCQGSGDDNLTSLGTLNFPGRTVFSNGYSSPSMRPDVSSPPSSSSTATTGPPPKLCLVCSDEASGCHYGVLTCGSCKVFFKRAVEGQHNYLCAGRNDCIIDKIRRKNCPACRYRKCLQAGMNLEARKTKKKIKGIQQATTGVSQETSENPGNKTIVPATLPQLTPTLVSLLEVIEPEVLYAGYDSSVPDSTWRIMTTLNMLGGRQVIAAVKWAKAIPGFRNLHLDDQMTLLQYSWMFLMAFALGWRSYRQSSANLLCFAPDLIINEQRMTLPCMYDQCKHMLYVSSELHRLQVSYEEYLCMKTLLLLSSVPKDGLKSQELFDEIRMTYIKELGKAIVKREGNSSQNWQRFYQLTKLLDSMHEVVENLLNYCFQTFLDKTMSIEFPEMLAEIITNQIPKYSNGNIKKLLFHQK
Summary of the method: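 MMTV-bla HeLa beta-lactamase reporter cells in 1% charcoal/dextran FBS medium, compounds up to 92 uM for 18 h at 37 C, CCF4 readout; normalized to 0.1 uM dexamethasone (100%), EC50 and efficacy from Hill fits.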

[10] = target: Glucocorticoid receptor (Homo sapiens) (UniProt P04150); experiment: qHTS assay for small molecule antagonists of glucocorticoid receptor signaling (AID 588533; active = well fitted inhibition curve with a large enough effect in the signal ratio, with a control signal flat, not every such curve was filed as active; the % refers to the signal ratio;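 also: cells stimulated with 2 nM dexamethasone as agonist; % is scaled to controls: 0 for no effect and ±100 for the full control effect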)
Summary of the method: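 Antagonist-mode qHTS: compound titrations added to GRE-bla HeLa cells, then dexamethasone 2 nM final; 18 h, 37 C. CCF4 FRET fluorescence normalized to dexamethasone and DMSO; IC50 from Hill fit.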

[11] = target: Peroxisome proliferator-activated receptor delta (Homo sapiens) (UniProt Q03181); experiment: qHTS assay for small molecule agonists of peroxisome proliferator-activated receptor delta signaling (AID 588534; calls by dose curve;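 also: 0% = DMSO basal wells and 100% = positive control agonist at 10 µM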)
Chain of Peroxisome proliferator-activated receptor delta (Homo sapiens) (Q03181 whole entry, looked up): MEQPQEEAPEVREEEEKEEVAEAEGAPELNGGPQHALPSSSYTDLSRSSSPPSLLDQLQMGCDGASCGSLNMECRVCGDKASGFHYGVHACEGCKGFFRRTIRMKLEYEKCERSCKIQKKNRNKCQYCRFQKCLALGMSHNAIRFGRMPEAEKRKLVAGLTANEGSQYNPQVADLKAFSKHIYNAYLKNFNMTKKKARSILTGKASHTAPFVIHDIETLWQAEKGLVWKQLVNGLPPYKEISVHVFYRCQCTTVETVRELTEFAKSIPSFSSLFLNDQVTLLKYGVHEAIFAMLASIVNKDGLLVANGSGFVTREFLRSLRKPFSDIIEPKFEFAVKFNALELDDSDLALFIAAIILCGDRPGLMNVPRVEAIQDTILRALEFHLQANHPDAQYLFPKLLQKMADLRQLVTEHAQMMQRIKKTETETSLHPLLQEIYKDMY
Summary of the method: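 Reporter cells were plated and held 5 hrs at 37 C before compounds were added. After 18 hrs at 37 C, CCF4 dye was loaded for 2 hrs at RT and fluorescence measured.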

[12] = target: Peroxisome proliferator-activated receptor gamma (Homo sapiens) (UniProt P37231); experiment: qHTS assay for small molecule agonists of peroxisome proliferator-activated receptor gamma signaling (AID 588536; active = well fitted curve in the direction sought with a large enough effect in the signal ratio, with a control signal flat, not every such curve was filed as active; the % refers to the signal ratio;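 also: 0% = DMSO basal wells and 100% = rosiglitazone at 2 µM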)
Chain of Peroxisome proliferator-activated receptor gamma (Homo sapiens) (P37231 whole entry, looked up): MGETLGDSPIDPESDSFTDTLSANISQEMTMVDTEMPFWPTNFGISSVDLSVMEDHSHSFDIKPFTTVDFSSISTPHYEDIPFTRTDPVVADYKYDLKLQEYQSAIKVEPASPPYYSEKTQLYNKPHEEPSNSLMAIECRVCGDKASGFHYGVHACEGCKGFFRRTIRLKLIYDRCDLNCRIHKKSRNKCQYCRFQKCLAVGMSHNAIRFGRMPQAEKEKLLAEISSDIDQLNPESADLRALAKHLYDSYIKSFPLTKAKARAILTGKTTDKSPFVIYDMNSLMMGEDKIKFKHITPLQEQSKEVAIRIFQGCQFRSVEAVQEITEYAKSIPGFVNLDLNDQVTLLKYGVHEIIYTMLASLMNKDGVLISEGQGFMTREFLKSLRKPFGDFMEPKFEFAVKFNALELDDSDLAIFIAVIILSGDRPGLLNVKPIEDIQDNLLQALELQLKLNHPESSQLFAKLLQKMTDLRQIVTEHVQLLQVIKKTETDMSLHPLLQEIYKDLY
Summary of the method: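 HEK293 UAS-bla reporter line, 1% charcoal/dextran FBS; titration, 16 h, 37 C; CCF4 loading 2 h RT; fluorescence 460/530 nm. Normalized to rosiglitazone 2 uM = 100%, DMSO = 0%.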

[13] = target: Thyroid hormone receptor beta (Homo sapiens) (UniProt P10828); experiment: qHTS assay for small molecule agonists of thyroid hormone receptor beta signaling (AID 588545; calls by dose curve)
Chain of Thyroid hormone receptor beta (Homo sapiens) (P10828 whole entry, looked up): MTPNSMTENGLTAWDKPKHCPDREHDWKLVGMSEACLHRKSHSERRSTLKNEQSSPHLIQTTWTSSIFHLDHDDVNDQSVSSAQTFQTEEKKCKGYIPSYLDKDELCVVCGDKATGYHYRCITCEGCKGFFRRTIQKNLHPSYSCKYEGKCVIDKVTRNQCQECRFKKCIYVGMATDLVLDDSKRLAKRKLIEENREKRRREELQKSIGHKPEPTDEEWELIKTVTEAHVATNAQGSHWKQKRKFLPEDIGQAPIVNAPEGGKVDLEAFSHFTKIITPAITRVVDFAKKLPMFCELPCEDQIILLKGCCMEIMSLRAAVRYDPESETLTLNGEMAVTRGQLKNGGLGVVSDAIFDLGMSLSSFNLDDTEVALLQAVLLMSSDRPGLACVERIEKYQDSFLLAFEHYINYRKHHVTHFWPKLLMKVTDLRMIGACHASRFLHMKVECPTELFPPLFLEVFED
Summary of the method: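 Agonist-mode beta-lactamase reporter assay, HEK 293 cells, 2% charcoal/dextran FBS; cells plated 4 hrs, compound 18 hrs at 37 C, CCF4 2 hrs RT. Normalized to 10 nM T3 (100%) and DMSO (0%); Hill fit gives EC50, efficacy.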

[14] = target: Thyroid hormone receptor beta (Homo sapiens) (UniProt P10828); experiment: qHTS assay for small molecule antagonists of thyroid hormone receptor beta signaling (AID 588547; active = well fitted inhibition curve with a large enough effect in the signal ratio, with a control signal flat, not every such curve was filed as active; the % refers to the signal ratio;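 also: cells stimulated with 0.4 nM T3 agonist during compound exposure; series mostly up to about 77 µM; % is scaled to controls: 0 for no effect and ±100 for the full control effect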); settings: TR-UAS-bla HEK293, beta-lactamase ratio, antagonist mode, 18 h
Summary of the method: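 TR-UAS-bla GripTite HEK293 cells in 2% charcoal/dextran FBS medium; compounds 0.59 nM to 92 uM with T3 at 0.4nM final, 18 h at 37 C. Beta-lactamase read by CCF4 fluorescence (460/530 nm); Hill fits gave IC50 and efficacy.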

[15] = target: Voltage-gated inwardly rectifying potassium channel KCNH2 (Homo sapiens) (UniProt Q12809); experiment: qHTS Assay for Small Molecule Inhibitors of the Human hERG Channel Activity (AID 588834);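 also: top concentration of the series differs between compounds; % is scaled to controls: 0 for no effect and ±100 for the full control effect; lower thallium flux fluorescence means stronger hERG block; nearly all actives have a fitted effect of over 50% in size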
Chain of Voltage-gated inwardly rectifying potassium channel KCNH2 (Homo sapiens) (Q12809 whole entry, looked up): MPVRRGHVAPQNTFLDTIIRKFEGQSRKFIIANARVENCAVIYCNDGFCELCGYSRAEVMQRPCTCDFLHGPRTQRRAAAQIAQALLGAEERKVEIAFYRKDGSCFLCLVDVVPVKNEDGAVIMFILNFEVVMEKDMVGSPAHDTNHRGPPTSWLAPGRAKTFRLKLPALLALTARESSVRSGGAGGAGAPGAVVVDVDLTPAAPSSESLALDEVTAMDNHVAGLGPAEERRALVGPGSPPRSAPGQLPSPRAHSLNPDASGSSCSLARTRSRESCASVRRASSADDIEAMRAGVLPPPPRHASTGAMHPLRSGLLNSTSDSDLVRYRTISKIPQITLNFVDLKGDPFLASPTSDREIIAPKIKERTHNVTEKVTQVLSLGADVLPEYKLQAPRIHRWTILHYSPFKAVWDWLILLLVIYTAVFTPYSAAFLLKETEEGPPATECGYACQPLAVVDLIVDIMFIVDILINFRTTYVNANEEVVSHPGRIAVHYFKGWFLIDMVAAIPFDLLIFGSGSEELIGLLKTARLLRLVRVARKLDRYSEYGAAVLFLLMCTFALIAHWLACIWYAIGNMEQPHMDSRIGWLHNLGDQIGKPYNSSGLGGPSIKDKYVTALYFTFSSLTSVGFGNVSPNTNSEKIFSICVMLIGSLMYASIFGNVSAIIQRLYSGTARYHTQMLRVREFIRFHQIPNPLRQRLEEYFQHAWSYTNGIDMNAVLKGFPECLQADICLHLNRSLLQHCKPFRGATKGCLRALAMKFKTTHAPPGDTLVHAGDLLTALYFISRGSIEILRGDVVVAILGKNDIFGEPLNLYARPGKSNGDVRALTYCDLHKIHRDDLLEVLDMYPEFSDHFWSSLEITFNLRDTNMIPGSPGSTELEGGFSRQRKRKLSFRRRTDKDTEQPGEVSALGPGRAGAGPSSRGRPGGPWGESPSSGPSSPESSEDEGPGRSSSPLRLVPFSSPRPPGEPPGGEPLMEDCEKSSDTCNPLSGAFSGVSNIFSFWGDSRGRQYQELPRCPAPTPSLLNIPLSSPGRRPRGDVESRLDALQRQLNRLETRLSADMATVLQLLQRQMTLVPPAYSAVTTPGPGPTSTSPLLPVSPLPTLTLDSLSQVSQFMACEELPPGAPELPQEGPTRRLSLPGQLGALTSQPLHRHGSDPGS
Summary of the method: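 hERG-BacMam U2OS, 2000 cells/well; 0.7X FluxOR loading 1 hr RT dark; cpd ~10 min 37 °C; stim buffer; FDSS fluorescence 2 min @ 1 s; AC50 Hill fit.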

[16] = qHTS assay for small molecule activators of the p53 signaling pathway (AID 651743; active = well fitted activation curve with a large enough effect in the signal ratio, not every such curve was filed as active; the % refers to the signal ratio; also: series mostly up to about 92 µM; % of control where 0% means no effect); settings: HCT-116 p53RE-bla, beta-lactamase FRET ratio, 16 h; activation: active compounds read high
Summary of the method: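 HCT-116 p53RE-bla, 4,000 cells/well; 5 h settle; cpd/DMSO 16 h, 37 C; LiveBLAzer B/G 2 h RT; fluorescence intensity.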

[17] = target: Nuclear receptor ROR-gamma (Homo sapiens) (UniProt P51449); experiment: qHTS assay for small molecule antagonists of the retinoid-related orphan receptor gamma (ROR-gamma) signaling pathway (AID 651802);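 also: CHO cells with doxycycline-induced ROR-gamma expression; series mostly up to about 92 µM; % is scaled to controls: 0 for no effect and ±100 for the full control effect; nearly all actives have a fitted effect of over 60% in size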
Chain of Nuclear receptor ROR-gamma (Homo sapiens) (P51449 whole entry, looked up): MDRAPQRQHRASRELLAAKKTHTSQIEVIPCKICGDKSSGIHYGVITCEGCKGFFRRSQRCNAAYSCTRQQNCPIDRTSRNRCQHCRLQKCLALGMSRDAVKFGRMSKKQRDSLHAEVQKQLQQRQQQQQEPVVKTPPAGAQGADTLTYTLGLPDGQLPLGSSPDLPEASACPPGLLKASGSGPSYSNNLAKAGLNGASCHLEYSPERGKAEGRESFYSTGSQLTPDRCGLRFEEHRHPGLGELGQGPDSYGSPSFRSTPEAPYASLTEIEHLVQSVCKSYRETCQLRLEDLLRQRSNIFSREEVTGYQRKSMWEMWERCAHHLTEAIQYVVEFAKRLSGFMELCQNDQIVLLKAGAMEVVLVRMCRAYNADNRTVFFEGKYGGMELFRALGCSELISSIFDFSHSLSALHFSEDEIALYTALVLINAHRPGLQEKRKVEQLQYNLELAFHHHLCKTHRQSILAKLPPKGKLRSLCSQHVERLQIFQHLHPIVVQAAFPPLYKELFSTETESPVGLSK
Summary of the method: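 Antagonism is scored as a fall in luminescence from a RORE-luciferase reporter in CHO cells expressing ROR under a TET-inducible promoter, measured 16hr after doxycycline induction in the presence of compound.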

[18] = target: Nuclear receptor subfamily 1 group I member 2 (Rattus norvegicus) (UniProt Q9R1A7); experiment: qHTS assay for small molecule activators of the rat pregnane X receptor (rPXR) signaling pathway (AID 651751; call rule not given here; also: 0% is about no effect); settings: rPXR reporter cells, luciferase (One-Glo), 24 h
Chain of Nuclear receptor subfamily 1 group I member 2 (Rattus norvegicus) (Q9R1A7 whole entry, looked up): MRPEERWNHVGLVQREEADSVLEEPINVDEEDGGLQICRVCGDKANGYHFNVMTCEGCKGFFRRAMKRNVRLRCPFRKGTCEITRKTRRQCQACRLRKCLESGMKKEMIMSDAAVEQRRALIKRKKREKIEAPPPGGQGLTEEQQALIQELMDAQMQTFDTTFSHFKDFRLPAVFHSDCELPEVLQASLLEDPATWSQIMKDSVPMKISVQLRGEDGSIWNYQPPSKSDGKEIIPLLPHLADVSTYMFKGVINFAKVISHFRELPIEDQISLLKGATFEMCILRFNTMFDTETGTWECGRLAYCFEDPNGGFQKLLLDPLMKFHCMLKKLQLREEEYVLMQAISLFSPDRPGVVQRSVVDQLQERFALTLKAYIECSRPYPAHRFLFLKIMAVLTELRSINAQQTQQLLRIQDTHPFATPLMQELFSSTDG

[19] = qHTS assay for small molecule activators of the human pregnane X receptor (PXR) signaling pathway (AID 720659; call rule not given here; also: 0% is about no effect)
[20] = qHTS assay for small molecule antagonists of the retinoid-related orphan receptor gamma (ROR-gamma) signaling pathway - cell viability counter screen (AID 720652; active = well fitted curve in the direction sought with a large enough effect in the repeat runs; an effect the other way counts as inactive or inconclusive;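 also: CHO reporter cells with doxycycline-induced ROR-gamma expression; series mostly up to about 92 µM; compound exposure lasted 16 hr before ATP read; % is scaled to controls: 0 for no effect and ±100 for the full control effect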)
Summary of the method: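 Cytotoxicity is quantified via intracellular ATP (CellTiter-Glo luminescence) in doxycycline-induced CHO ROR response element-luciferase reporter cells treated with compound for 16 hr at 37 C, 5% CO2.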

OCC1CO1 (stereo unspecified)
inactive: Potency [1] | Potency [2] | Potency [3] | Potency [4] | Potency [5] | Potency [6] | Potency [7] | Potency [8] | activation [9] -12% | Potency [10] | outcome [11] | outcome [12] | outcome [13] | activity change % (negative = inhibition) [14] -4.57% and 15.9% | Potency [15] | activation [16] -2.94% and 1.37% | Potency [17] | max response [18] -4.01% and -4.87% | outcome [19]

C=C(Cl)Cl
inactive: Potency [1] | Potency [2] | Potency [3] | Potency [4] | Potency [5] | Potency [6] | Potency [7] | Potency [8] | activation [9] -1.7% | outcome [11] | outcome [12] | outcome [13] | activity change % (negative = inhibition) [14] -6% | Potency [15] | activation [16] -1.18% | Potency [17] | Potency [20] | max response [18] -3.03% | outcome [19]

O=C(Cl)/C=C/C(=O)Cl
inactive: Potency [2] | Potency [3] | Potency [4] | Potency [5] | Potency [6] | Potency [7] | Potency [8] | activation [9] 18.2% | Potency [10] | outcome [11] | outcome [12] | outcome [13] | activity change % (negative = inhibition) [14] 2.64% | Potency [15] | activation [16] -2.72% | Potency [17] | Potency [20] | max response [18] 0.356% | outcome [19]

Nc1ccccc1Cl
inactive: Potency [1] | Potency [2] | Potency [3] | Potency [4] | Potency [5] | Potency [6] | Potency [7] | Potency [8] | activation [9] -0.0832% | Potency [10] | outcome [11] | outcome [12] | outcome [13] | activity change % (negative = inhibition) [14] -4.52% | Potency [15] | activation [16] -1.73% | Potency [17] | max response [18] 9.37% | outcome [19]

CC(C)(C)OOC(C)(C)C
inactive: Potency [1] | Potency [2] | Potency [3] | Potency [4] | Potency [5] | Potency [6] | Potency [7] | Potency [8] | activation [9] -1.7% | Potency [10] | outcome [11] | outcome [12] | outcome [13] | activity change % (negative = inhibition) [14] -4.91% | Potency [15] | activation [16] -4.97% | Potency [17] | Potency [20] | max response [18] 2.42% | outcome [19]

CCC[CH2][Sn]([Cl])([Cl])[Cl]
inactive: Potency [1] | Potency [2] | Potency [3] | Potency [4] | Potency [5] | Potency [6] | Potency [7] | Potency [8] | activation [9] -4.16% and -3.24% | Potency [10] | outcome [11] | outcome [12] | outcome [13] | activity change % (negative = inhibition) [14] 9.88% | Potency [15] | activation [16] 0.255% and 3.17% | Potency [17] | Potency [20] | max response [18] 2.08% and 0.146% | outcome [19]
